# Data from ChEMBL document CHEMBL2218924, “A broad activity screen in support of a chemogenomic map for kinase signalling research and drug discovery” (Biochem J, 2013).
# How the values were obtained:
# [1] = target: Death-associated protein kinase 1 (Homo sapiens) (UniProt P53355); conditions: at 10 µM
# [2] = target: T1, Serine/threonine-protein kinase DCLK2 (Homo sapiens) (UniProt Q8N568); conditions: at 1 µM
# T1 sequence (whole entry): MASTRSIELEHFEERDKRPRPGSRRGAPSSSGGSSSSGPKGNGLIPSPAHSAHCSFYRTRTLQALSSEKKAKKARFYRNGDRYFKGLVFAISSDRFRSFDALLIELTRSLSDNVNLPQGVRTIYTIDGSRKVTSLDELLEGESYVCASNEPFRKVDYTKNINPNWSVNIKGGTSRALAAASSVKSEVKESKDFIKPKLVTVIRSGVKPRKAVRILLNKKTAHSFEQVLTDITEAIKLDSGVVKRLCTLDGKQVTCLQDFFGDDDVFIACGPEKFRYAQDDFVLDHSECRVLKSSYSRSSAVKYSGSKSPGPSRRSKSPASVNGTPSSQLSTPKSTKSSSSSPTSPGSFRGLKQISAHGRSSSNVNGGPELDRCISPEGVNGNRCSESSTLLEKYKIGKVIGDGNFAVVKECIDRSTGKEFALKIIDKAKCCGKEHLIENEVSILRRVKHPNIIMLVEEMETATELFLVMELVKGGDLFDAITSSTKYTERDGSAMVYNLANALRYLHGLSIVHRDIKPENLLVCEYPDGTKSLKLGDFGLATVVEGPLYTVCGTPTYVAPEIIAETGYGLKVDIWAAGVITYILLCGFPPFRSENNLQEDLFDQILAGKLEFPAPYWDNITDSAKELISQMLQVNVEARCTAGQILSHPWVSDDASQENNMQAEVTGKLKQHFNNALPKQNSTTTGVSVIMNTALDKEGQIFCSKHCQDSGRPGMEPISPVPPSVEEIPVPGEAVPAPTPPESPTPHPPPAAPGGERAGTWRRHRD
# [3] = target: T1, Serine/threonine-protein kinase DCLK2 (Homo sapiens); conditions: at 10 µM
# [4] = target: T2, Discoidin domain-containing receptor 2 (Homo sapiens) (UniProt Q16832); conditions: at 1 µM
# T2 sequence (whole entry): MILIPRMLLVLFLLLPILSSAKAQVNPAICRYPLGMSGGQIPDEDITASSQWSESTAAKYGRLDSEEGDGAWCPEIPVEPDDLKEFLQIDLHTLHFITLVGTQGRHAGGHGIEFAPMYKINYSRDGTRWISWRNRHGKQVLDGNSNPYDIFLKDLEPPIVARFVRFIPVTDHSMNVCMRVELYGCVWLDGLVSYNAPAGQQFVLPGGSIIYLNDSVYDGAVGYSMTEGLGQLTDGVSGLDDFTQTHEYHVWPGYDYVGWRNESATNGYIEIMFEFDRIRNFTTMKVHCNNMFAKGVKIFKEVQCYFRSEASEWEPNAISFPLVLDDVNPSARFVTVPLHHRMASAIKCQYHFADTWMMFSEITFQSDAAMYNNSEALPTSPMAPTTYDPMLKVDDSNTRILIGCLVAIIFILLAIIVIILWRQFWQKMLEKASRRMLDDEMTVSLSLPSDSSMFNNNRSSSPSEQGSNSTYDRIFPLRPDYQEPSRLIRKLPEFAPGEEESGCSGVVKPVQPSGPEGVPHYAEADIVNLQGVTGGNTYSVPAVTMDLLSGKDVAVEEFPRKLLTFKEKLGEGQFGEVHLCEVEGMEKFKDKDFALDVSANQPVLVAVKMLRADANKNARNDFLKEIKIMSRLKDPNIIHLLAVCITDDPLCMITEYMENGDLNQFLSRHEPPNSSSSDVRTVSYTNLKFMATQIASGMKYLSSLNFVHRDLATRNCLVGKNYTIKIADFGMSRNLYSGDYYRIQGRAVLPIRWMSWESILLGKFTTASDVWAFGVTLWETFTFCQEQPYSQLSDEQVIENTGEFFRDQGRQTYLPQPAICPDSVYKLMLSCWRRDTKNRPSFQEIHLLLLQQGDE
# [5] = target: T2, Discoidin domain-containing receptor 2 (Homo sapiens); conditions: at 10 µM
# [6] = target: T3, Myotonin-protein kinase (Homo sapiens) (UniProt Q09013); conditions: at 1 µM
# T3 sequence (whole entry): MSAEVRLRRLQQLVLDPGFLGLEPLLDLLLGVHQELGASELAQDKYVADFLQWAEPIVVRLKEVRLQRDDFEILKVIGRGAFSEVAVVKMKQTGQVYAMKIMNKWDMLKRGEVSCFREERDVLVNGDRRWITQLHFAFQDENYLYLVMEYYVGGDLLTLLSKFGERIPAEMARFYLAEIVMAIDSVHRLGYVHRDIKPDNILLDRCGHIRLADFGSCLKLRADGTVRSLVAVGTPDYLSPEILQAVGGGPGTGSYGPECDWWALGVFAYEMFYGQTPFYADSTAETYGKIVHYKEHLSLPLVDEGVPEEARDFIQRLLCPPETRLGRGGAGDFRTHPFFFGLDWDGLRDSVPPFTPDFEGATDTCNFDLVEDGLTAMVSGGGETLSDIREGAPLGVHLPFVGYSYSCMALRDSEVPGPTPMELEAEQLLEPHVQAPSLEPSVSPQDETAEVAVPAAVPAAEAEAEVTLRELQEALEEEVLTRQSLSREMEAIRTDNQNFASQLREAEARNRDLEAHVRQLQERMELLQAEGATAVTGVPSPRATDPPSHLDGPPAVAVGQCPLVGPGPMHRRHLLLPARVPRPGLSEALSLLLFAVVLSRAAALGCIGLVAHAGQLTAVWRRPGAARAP
# [7] = target: T3, Myotonin-protein kinase (Homo sapiens); conditions: at 10 µM
# [8] = target: T4, Ephrin type-A receptor 1 (Homo sapiens) (UniProt P21709); conditions: at 1 µM
# T4 sequence (whole entry): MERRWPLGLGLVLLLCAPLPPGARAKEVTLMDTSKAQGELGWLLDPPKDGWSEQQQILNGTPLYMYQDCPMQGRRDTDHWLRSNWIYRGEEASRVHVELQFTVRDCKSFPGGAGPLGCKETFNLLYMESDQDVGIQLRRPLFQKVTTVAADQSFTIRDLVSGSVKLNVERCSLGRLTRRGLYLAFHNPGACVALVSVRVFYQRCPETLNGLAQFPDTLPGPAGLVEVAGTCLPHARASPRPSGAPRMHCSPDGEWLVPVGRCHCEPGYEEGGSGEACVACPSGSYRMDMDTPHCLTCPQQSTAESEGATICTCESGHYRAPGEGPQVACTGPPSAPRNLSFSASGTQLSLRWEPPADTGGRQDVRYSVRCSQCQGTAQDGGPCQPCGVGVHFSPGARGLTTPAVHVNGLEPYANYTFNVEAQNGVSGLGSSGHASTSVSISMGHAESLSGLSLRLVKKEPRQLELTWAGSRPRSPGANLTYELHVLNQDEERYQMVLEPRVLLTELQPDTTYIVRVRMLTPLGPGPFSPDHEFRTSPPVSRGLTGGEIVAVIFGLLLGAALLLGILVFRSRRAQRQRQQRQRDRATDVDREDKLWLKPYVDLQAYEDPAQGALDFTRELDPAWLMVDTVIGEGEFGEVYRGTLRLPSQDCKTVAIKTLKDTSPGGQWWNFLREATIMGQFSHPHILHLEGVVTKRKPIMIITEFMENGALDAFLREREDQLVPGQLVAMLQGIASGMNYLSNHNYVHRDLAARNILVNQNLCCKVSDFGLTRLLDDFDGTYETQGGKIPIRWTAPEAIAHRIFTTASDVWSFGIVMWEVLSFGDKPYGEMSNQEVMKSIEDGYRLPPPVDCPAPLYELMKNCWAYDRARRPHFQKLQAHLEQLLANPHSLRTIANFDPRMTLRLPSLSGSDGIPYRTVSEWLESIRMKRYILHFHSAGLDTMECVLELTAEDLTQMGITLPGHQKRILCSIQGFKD
# [9] = target: T4, Ephrin type-A receptor 1 (Homo sapiens); conditions: at 10 µM
# [10] = target: Ephrin type-A receptor 2 (Homo sapiens) (UniProt P29317); conditions: at 1 µM
# Chain of Ephrin type-A receptor 2 (Homo sapiens) (P29317 whole entry): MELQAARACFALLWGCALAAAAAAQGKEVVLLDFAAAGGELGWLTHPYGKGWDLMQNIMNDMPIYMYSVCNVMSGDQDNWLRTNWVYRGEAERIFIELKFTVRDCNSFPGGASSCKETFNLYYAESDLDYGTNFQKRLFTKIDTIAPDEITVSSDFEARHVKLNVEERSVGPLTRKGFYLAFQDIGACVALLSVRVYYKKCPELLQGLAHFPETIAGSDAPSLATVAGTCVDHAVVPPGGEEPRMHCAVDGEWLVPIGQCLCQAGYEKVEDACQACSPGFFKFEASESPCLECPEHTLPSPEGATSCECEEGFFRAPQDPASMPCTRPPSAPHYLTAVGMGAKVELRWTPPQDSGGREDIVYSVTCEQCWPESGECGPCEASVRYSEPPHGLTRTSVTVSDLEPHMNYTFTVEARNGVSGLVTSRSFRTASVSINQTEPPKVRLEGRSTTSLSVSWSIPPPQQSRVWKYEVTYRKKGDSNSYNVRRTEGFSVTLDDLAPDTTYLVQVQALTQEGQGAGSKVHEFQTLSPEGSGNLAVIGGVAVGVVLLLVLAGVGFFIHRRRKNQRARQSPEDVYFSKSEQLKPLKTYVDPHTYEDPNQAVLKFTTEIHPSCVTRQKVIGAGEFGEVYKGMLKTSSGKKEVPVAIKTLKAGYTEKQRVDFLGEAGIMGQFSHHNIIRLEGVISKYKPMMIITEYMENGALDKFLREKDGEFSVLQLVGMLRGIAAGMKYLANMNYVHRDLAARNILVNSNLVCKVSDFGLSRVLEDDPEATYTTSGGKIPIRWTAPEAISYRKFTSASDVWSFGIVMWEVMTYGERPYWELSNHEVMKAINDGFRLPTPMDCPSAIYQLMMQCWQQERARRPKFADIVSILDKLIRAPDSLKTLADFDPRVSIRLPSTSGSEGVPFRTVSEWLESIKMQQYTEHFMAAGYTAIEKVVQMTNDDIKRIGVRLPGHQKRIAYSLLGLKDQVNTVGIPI
# [11] = target: Ephrin type-A receptor 2 (Homo sapiens) (UniProt P29317); conditions: at 10 µM
# [12] = target: T5, Ephrin type-A receptor 3 (Homo sapiens) (UniProt P29320); conditions: at 1 µM
# T5 sequence (whole entry): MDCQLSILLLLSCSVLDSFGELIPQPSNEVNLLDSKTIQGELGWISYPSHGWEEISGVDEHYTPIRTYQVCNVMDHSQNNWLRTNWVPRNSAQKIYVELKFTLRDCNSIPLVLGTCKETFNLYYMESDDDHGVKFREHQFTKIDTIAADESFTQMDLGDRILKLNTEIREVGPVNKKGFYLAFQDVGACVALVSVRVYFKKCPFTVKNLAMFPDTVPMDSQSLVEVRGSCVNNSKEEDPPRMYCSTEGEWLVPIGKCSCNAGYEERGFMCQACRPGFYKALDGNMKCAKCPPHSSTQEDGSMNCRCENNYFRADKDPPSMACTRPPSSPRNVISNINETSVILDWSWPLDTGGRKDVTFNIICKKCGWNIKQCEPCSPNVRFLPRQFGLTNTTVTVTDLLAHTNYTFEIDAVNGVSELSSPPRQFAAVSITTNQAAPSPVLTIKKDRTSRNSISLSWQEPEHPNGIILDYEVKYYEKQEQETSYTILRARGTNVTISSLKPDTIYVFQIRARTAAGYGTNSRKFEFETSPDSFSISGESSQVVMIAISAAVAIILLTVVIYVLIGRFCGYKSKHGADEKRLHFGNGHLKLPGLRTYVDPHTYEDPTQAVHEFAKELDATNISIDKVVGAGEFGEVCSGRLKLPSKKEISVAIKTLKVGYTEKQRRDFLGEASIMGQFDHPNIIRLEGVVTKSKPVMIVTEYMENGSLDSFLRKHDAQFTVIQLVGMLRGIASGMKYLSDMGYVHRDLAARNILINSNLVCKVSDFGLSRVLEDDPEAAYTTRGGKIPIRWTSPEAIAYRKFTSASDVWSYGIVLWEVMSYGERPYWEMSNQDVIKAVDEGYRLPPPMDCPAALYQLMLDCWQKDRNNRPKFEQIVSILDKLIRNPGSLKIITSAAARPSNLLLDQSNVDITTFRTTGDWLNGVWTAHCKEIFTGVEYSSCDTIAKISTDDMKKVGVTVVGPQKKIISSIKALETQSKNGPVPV
# [13] = target: Death-associated protein kinase 2 (Homo sapiens) (UniProt Q9UIK4); conditions: at 1 µM
# Chain of Death-associated protein kinase 2 (Homo sapiens) (Q9UIK4 whole entry, looked up): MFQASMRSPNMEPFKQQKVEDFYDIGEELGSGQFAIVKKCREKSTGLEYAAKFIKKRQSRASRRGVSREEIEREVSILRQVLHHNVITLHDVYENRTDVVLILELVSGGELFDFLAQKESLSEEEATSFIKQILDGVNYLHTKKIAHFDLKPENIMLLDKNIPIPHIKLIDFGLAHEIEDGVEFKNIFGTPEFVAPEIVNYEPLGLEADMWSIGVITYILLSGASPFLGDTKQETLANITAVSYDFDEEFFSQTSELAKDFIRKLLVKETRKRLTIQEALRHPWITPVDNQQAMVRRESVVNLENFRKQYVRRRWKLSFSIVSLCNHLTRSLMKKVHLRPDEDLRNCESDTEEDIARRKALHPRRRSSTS
# [14] = target: Death-associated protein kinase 2 (Homo sapiens) (UniProt Q9UIK4); conditions: at 10 µM
# [15] = target: T6, Serine/threonine-protein kinase 17A (Homo sapiens) (UniProt Q9UEE5); conditions: at 1 µM
# T6 sequence (whole entry): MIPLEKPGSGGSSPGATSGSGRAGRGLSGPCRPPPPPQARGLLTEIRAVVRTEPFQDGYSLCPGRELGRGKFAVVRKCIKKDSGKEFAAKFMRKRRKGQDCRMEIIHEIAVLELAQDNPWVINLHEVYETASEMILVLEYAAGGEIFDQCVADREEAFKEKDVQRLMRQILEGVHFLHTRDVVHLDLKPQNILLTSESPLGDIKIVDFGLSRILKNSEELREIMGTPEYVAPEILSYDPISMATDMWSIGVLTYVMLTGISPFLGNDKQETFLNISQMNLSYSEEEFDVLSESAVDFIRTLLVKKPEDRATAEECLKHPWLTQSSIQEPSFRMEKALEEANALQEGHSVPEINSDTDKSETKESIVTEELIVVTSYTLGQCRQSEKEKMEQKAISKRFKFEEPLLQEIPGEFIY
# [16] = target: T6, Serine/threonine-protein kinase 17A (Homo sapiens); conditions: at 10 µM
# [17] = target: T7, Dual specificity tyrosine-phosphorylation-regulated kinase 2 (Homo sapiens) (UniProt Q92630); conditions: at 1 µM
# T7 sequence (whole entry): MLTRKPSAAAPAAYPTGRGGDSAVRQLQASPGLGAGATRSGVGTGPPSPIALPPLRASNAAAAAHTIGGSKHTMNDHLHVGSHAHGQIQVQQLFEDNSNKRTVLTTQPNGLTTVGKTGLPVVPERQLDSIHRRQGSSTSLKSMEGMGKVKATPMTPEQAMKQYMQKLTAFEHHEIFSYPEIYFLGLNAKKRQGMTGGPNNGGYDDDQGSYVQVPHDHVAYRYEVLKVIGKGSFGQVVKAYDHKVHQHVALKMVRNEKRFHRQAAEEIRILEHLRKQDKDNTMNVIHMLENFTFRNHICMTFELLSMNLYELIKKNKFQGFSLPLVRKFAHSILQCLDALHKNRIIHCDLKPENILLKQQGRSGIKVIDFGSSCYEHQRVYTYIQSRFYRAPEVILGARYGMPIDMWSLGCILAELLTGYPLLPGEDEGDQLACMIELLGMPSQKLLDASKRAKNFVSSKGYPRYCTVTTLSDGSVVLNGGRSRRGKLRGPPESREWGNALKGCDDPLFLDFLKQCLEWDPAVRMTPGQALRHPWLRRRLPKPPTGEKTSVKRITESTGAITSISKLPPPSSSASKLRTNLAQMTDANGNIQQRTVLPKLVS
# [18] = target: T7, Dual specificity tyrosine-phosphorylation-regulated kinase 2 (Homo sapiens); conditions: at 10 µM
# Chain of Death-associated protein kinase 1 (Homo sapiens) (P53355 whole entry, looked up): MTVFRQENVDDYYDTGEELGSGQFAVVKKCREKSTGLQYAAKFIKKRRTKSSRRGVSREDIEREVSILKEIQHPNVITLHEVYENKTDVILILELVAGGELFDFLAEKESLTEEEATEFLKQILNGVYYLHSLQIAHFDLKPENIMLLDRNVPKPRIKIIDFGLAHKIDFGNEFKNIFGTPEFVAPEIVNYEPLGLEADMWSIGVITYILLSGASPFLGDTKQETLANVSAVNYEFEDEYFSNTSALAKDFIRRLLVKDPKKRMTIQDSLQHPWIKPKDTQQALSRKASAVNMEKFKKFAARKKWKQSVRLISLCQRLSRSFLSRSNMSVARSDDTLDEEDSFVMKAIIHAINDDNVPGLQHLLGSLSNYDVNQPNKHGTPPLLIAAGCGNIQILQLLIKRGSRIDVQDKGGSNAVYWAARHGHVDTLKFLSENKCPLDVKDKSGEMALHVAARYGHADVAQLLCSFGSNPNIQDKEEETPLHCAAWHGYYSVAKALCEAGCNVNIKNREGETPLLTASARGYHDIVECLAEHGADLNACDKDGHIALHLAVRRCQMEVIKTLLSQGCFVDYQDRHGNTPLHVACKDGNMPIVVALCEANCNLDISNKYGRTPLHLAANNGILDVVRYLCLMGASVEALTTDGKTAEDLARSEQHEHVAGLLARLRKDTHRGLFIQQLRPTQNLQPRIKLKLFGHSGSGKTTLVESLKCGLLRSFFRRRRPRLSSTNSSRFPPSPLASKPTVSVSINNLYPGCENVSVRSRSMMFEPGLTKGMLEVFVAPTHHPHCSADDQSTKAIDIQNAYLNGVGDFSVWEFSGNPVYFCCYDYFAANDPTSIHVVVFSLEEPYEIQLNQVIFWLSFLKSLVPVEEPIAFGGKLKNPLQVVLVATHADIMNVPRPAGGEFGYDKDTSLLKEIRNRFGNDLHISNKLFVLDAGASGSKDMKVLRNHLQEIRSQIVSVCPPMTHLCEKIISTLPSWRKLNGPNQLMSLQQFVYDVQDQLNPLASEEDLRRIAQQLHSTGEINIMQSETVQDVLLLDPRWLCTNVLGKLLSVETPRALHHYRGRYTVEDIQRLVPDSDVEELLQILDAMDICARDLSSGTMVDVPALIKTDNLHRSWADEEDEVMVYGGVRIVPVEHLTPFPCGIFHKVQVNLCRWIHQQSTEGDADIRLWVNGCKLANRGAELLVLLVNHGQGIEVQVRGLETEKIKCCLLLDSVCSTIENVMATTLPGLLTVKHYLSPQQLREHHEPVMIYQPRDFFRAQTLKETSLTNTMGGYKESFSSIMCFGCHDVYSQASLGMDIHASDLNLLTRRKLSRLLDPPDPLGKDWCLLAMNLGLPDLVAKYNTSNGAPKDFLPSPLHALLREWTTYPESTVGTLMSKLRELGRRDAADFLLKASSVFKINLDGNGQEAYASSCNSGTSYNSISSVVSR
SMILES,residual activity [1],residual activity [2],residual activity [3],residual activity [4],residual activity [5],residual activity [6],residual activity [7],residual activity [8],residual activity [9],residual activity [10],residual activity [11],residual activity [12],residual activity [13],residual activity [14],residual activity [15],residual activity [16],residual activity [17],residual activity [18]
COc1cc2nccc(Oc3ccc(NC(=O)Nc4cc(C)on4)c(Cl)c3)c2cc1OC,69%,99%,104%,1%,0%,100%,148%,10%,6%,-3%,-3%,1%,,,,,,
CCN(CC)CCNC(=O)c1c(C)[nH]c(/C=C2\C(=O)Nc3ccc(Cl)cc32)c1C,31%,68%,24%,,44%,52%,68%,82%,37%,,73%,,63%,16%,3%,2%,78%,37%
CC(C)(C)c1nc2c3ccc(F)cc3c3c(=O)[nH]ccc3c2[nH]1,3%,38%,27%,,,,,74%,,103%,103%,99%,11%,14%,0%,0%,,
CC(C)N(CCC(=O)c1ccc2ccccc2c1)Cc1ccccc1,76%,80%,80%,,,,131%,75%,85%,,,,,,,,,
CN(C)S(=O)(=O)c1ccc2c(c1)/C(=C/c1cc3c([nH]1)CCCC3)C(=O)N2,99%,55%,55%,,,113%,92%,96%,96%,89%,,91%,,,70%,,,91%
O=C1NC(=O)c2c1c1c3ccccc3[nH]c1n1cncc21,41%,96%,85%,85%,91%,,,74%,50%,87%,86%,91%,9%,-1%,10%,6%,68%,57%
Nc1ncnc2c1c(-c1ccc(Oc3ccccc3)cc1)cn2C1CCCC1,69%,91%,93%,105%,53%,127%,127%,72%,18%,100%,55%,101%,101%,,110%,104%,91%,82%
